About 83,000 compounds went through this panel and 20% of them were active in at least one assay; those are over-represented in the sample as a whole.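 A percent growth of 40 corresponds to 60% growth inhibition; 0 means no net growth; -100 means all cells died. Active threshold: below 10.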 Activity calls are given as the source filed them.
Columns and labels:
Assay in all cases: NCI-60 one-dose screen, 48 h (100 = growth as untreated, 0 = no growth, -100 = all killed)
Conditions in all cases: 10 µM unless noted
DU-145 prostate = system: DU-145 prostate
K-562 leukemia = system: K-562 leukemia
MALME-3M melanoma = system: MALME-3M melanoma
MDA-MB-231 breast = system: MDA-MB-231 breast
RXF 393 renal = system: RXF 393 renal
SF-268 CNS = system: SF-268 CNS
SF-295 CNS = system: SF-295 CNS
SF-539 CNS = system: SF-539 CNS
UACC-257 melanoma = system: UACC-257 melanoma
M14 melanoma = system: M14 melanoma
HCT-15 colon = system: HCT-15 colon
HT29 colon = system: HT29 colon
SNB-75 CNS = system: SNB-75 CNS
SNB-19 CNS = system: SNB-19 CNS
U251 CNS = system: U251 CNS
PC-3 prostate = system: PC-3 prostate
SK-MEL-5 melanoma = system: SK-MEL-5 melanoma
UACC-62 melanoma = system: UACC-62 melanoma
LOX IMVI melanoma = system: LOX IMVI melanoma
SK-MEL-28 melanoma = system: SK-MEL-28 melanoma

Measured: growth

Cc1cccc(NCc2cn(-c3ccc(C(=O)O)cc3)nc2-c2ccc(C(=O)O)cc2)n1
inactive: DU-145 prostate 103% | K-562 leukemia 96.8% | MALME-3M melanoma 96.5% | MDA-MB-231 breast 95.2% | RXF 393 renal 115% | SF-268 CNS 96.2% | SF-295 CNS 102% | SF-539 CNS 98.5% | UACC-257 melanoma 109% | M14 melanoma 110% | HCT-15 colon 107% | HT29 colon 107% | SNB-75 CNS 87.4% | SNB-19 CNS 104% | U251 CNS 108% | PC-3 prostate 103% | SK-MEL-5 melanoma 103% | UACC-62 melanoma 101% | LOX IMVI melanoma 100% | SK-MEL-28 melanoma 104%

CC1(C)C2CC1C1(/C=N\Nc3ccccc3)C(C2)C(C#N)(C#N)C1(C#N)C#N (stereo not given)
inactive: DU-145 prostate 101% | K-562 leukemia 84.9% | MALME-3M melanoma 97.7% | MDA-MB-231 breast 75.8% | RXF 393 renal 103% | SF-268 CNS 86.3% | SF-295 CNS 104% | SF-539 CNS 107% | UACC-257 melanoma 98.9% | M14 melanoma 83.6% | HCT-15 colon 87.3% | HT29 colon 102% | SNB-75 CNS 91.4% | SNB-19 CNS 96.2% | U251 CNS 94.8% | PC-3 prostate 72.2% | SK-MEL-5 melanoma 94.4% | UACC-62 melanoma 58.5% | LOX IMVI melanoma 52.2% | SK-MEL-28 melanoma 106%

COc1nc2ccc(C)cc2cc1-c1nc2c(cnn2-c2ccc(Br)cc2)c(=O)[nH]1
inactive: DU-145 prostate 53.4% | K-562 leukemia 16% | MALME-3M melanoma 73% | MDA-MB-231 breast 76.1% | RXF 393 renal 15.9% | SF-268 CNS 49.6% | SF-295 CNS 26.7% | SF-539 CNS 12.1% | UACC-257 melanoma 47.4% | M14 melanoma 27.7% | HCT-15 colon 40.5% | HT29 colon 10.3% | SNB-75 CNS 25.9% | SNB-19 CNS 41.8% | U251 CNS 15.2% | PC-3 prostate 28.1% | SK-MEL-5 melanoma 51.1% | UACC-62 melanoma 29.1% | LOX IMVI melanoma 34.1% | SK-MEL-28 melanoma 39.3%

Cc1ncc(C(=O)Nc2ccc(CN3CCN(C)CC3)c(C(F)(F)F)c2)cc1C#Cc1ccc(N)nc1
active: K-562 leukemia 5.34% | MALME-3M melanoma -88.9% | MDA-MB-231 breast -64.3% | RXF 393 renal -60.2% | SF-268 CNS -11.9% | SF-539 CNS -39.3% | UACC-257 melanoma 0.961% | M14 melanoma -56.8% | HCT-15 colon 6.59% | SNB-75 CNS -57.3% | SK-MEL-5 melanoma -100% | UACC-62 melanoma -70.2% | LOX IMVI melanoma -94.9% | SK-MEL-28 melanoma -46.2%
inactive: DU-145 prostate 18.1% | SF-295 CNS 18.5% | HT29 colon 18.1% | SNB-19 CNS 26.9% | U251 CNS 17.6% | PC-3 prostate 10.9%

O=C1c2ccccc2NC(n2sc3ccccc3c2=O)N1c1ccccc1 (stereo not given)
inactive: DU-145 prostate 107% | K-562 leukemia 95.5% | MALME-3M melanoma 106% | MDA-MB-231 breast 90.6% | RXF 393 renal 110% | SF-268 CNS 91.7% | SF-295 CNS 99.6% | SF-539 CNS 94.7% | UACC-257 melanoma 120% | M14 melanoma 102% | HCT-15 colon 91.5% | HT29 colon 90.6% | SNB-75 CNS 94% | SNB-19 CNS 101% | U251 CNS 104% | PC-3 prostate 92.9% | SK-MEL-5 melanoma 105% | UACC-62 melanoma 93.3% | LOX IMVI melanoma 87.9% | SK-MEL-28 melanoma 116%

CN(C(=O)NCc1cccc(F)c1Cl)[C@H](COC(=O)Nc1cc2ccccc2cn1)CC(O)CO (stereo not given in full)
active: SNB-75 CNS -21.4%
inactive: DU-145 prostate 94.4% | K-562 leukemia 91.5% | MALME-3M melanoma 100% | MDA-MB-231 breast 46.8% | RXF 393 renal 84.8% | SF-268 CNS 49.8% | SF-295 CNS 69.7% | SF-539 CNS 37% | UACC-257 melanoma 102% | M14 melanoma 98.8% | HCT-15 colon 101% | HT29 colon 99.4% | SNB-19 CNS 97.2% | U251 CNS 74% | PC-3 prostate 80.8% | SK-MEL-5 melanoma 103% | UACC-62 melanoma 106% | LOX IMVI melanoma 61.9% | SK-MEL-28 melanoma 119%

O=C1CSC(c2c(Cl)cccc2Cl)N1c1nc(Cl)cc(=O)[nH]1 (stereo not given)
inactive: DU-145 prostate 123% | K-562 leukemia 93.2% | MALME-3M melanoma 216% | MDA-MB-231 breast 108% | RXF 393 renal 113% | SF-268 CNS 106% | SF-295 CNS 91.3% | SF-539 CNS 102% | UACC-257 melanoma 99.6% | M14 melanoma 106% | HCT-15 colon 123% | HT29 colon 111% | SNB-75 CNS 113% | SNB-19 CNS 103% | U251 CNS 112% | PC-3 prostate 73.1% | SK-MEL-5 melanoma 97% | UACC-62 melanoma 102% | LOX IMVI melanoma 104% | SK-MEL-28 melanoma 115%

N#C/C(=C\c1cccc2cnccc12)n1nnc2cccc(F)c21
inactive: K-562 leukemia 11.9% | MALME-3M melanoma 22.6% | MDA-MB-231 breast 31.7% | SF-268 CNS 67.4% | SF-295 CNS 93.4% | SF-539 CNS 36.6% | UACC-257 melanoma 52.1% | M14 melanoma 35.1% | HCT-15 colon 10.2% | HT29 colon 27.5% | SNB-19 CNS 80.7% | U251 CNS 78.9% | PC-3 prostate 48.7% | SK-MEL-5 melanoma 58.7% | UACC-62 melanoma 36.5% | LOX IMVI melanoma 14.9% | SK-MEL-28 melanoma 37.1%
active: DU-145 prostate 2.26% | RXF 393 renal -2.13% | SNB-75 CNS -5.04%

COc1cc(C(=O)/C=C/c2sc(Cl)nc2Cl)cc(OC)c1OC
active: K-562 leukemia 3.23% | MALME-3M melanoma -35.1% | RXF 393 renal -28.9% | SF-539 CNS -11.9% | HCT-15 colon -57.2% | U251 CNS 6.7% | LOX IMVI melanoma -86.5%
inactive: DU-145 prostate 43.5% | MDA-MB-231 breast 31.7% | SF-268 CNS 61.5% | SF-295 CNS 92.8% | UACC-257 melanoma 70.8% | M14 melanoma 42.3% | HT29 colon 25.1% | SNB-75 CNS 73.1% | SNB-19 CNS 77.6% | PC-3 prostate 50.8% | SK-MEL-5 melanoma 88.7% | UACC-62 melanoma 85.1% | SK-MEL-28 melanoma 18.5%

CN1CCN(c2ccc(-c3cc4c(Nc5ccc(F)c(Cl)c5)ncnn4c3)cn2)CC1
inactive: DU-145 prostate 58.1% | K-562 leukemia 11.7% | MALME-3M melanoma 50.3% | MDA-MB-231 breast 77.3% | RXF 393 renal 101% | SF-268 CNS 98.7% | SF-295 CNS 103% | SF-539 CNS 68% | UACC-257 melanoma 105% | M14 melanoma 83.8% | HT29 colon 16.1% | SNB-75 CNS 72% | SNB-19 CNS 96.2% | U251 CNS 82.5% | PC-3 prostate 94.2% | SK-MEL-5 melanoma 100% | UACC-62 melanoma 106% | LOX IMVI melanoma 85.2% | SK-MEL-28 melanoma 87.6%
active: HCT-15 colon 7.04%

N#Cc1c(-c2ccc(Cl)cc2)nc2c(c(-c3ccccc3)nn2-c2ccccc2)c1-c1ccc(O)cc1
inactive: DU-145 prostate 50.8% | MALME-3M melanoma 61.5% | MDA-MB-231 breast 36.5% | SF-268 CNS 46.6% | SF-539 CNS 11.2% | UACC-257 melanoma 85.2% | M14 melanoma 38.3% | HCT-15 colon 27.2% | HT29 colon 91.8% | SNB-75 CNS 42.6% | SNB-19 CNS 65% | U251 CNS 34% | PC-3 prostate 12% | SK-MEL-5 melanoma 56.3% | UACC-62 melanoma 53.6% | LOX IMVI melanoma 26.5% | SK-MEL-28 melanoma 56.4%
active: K-562 leukemia 8.36% | RXF 393 renal -27% | SF-295 CNS 1.71%

O=c1c2cc(F)ccc2sc2c(N3CCNCC3)nc3ccc(F)cc3c12
inactive: MALME-3M melanoma 82.6% | RXF 393 renal 50.9% | SF-268 CNS 48.3% | SF-295 CNS 77.8% | UACC-257 melanoma 96.3% | SNB-75 CNS 53.9% | SNB-19 CNS 57% | PC-3 prostate 32% | SK-MEL-5 melanoma 81.5% | SK-MEL-28 melanoma 27.9%
active: DU-145 prostate -84.7% | K-562 leukemia -37.8% | MDA-MB-231 breast -76.4% | SF-539 CNS -89.4% | M14 melanoma -62% | HCT-15 colon -66.4% | HT29 colon -41.2% | U251 CNS -56.2% | UACC-62 melanoma 0.994% | LOX IMVI melanoma -98.5%

CCN1C(=O)N(CC)C2Nn3c(s/c(=C4\C(=O)N(CC(C)C)c5ccccc54)c3=O)=NC21 (stereo not given)
inactive: DU-145 prostate 34.5% | K-562 leukemia 15.6% | MALME-3M melanoma 70% | MDA-MB-231 breast 19.6% | SF-268 CNS 66.1% | SF-295 CNS 42.4% | UACC-257 melanoma 87.5% | M14 melanoma 18.9% | HCT-15 colon 27.3% | HT29 colon 86.4% | SNB-75 CNS 14.1% | SNB-19 CNS 54.7% | U251 CNS 36.3% | PC-3 prostate 38.1% | SK-MEL-5 melanoma 39.9% | UACC-62 melanoma 45.3% | LOX IMVI melanoma 54.2% | SK-MEL-28 melanoma 66%
active: RXF 393 renal -3.71% | SF-539 CNS 7.6%

COc1ccc(C(=O)C[C@]2(O)C(=O)Nc3c(Cl)ccc(Cl)c32)cc1
inactive: DU-145 prostate 21.7% | K-562 leukemia 13.6% | MALME-3M melanoma 51.1% | MDA-MB-231 breast 49% | SF-268 CNS 61.9% | UACC-257 melanoma 63.9% | HCT-15 colon 22.6% | HT29 colon 15.9% | SNB-19 CNS 38.9% | U251 CNS 33.9% | PC-3 prostate 34.3% | SK-MEL-5 melanoma 34.6% | UACC-62 melanoma 46.4% | LOX IMVI melanoma 45.9% | SK-MEL-28 melanoma 60.4%
active: RXF 393 renal -3.05% | SF-295 CNS 4.67% | SF-539 CNS -11.6% | M14 melanoma 5.9% | SNB-75 CNS -39.5%

NS(=O)(=O)c1ccc(-n2nc(C(=O)N/N=C\c3ccc(F)cc3)cc2-c2ccc(Br)cc2)cc1
inactive: DU-145 prostate 93.4% | K-562 leukemia 18% | MALME-3M melanoma 68.3% | MDA-MB-231 breast 85.3% | RXF 393 renal 77.8% | SF-268 CNS 82.2% | SF-295 CNS 74.6% | SF-539 CNS 89.7% | UACC-257 melanoma 86.1% | M14 melanoma 79.7% | HCT-15 colon 54.3% | HT29 colon 66.4% | SNB-75 CNS 37.4% | SNB-19 CNS 83% | U251 CNS 89% | PC-3 prostate 72.2% | SK-MEL-5 melanoma 87.2% | UACC-62 melanoma 64.4% | LOX IMVI melanoma 74.9% | SK-MEL-28 melanoma 77.8%

— PubChem BioAssay (NCI)
